Screens: PubChem BioAssay, National Center for Advancing Translational Sciences (NCATS)
TDP1 cell CPT = DT40-hTDP1 cell growth loss with CPT. 12% of 420,000 active. Potency, µM (series often up to 46.2 µM), usual class: inhibitors. chicken DT40 Tdp1-/-;hTDP1 cells + 20 nM CPT, ATP luminescence, 48 h. AID 686979; further: nearly all actives have a fitted effect of over 55% in size
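Chicken DT40 Tdp1-/- cells complemented with human TDP1, 400 cells/well, exposed to compounds plus 20 nM camptothecin for at least 48 h at 37 C; viability read as ATP content by CellTiter-Glo luminescence.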
TDP1 cell noCPT = qHTS for Inhibitors of human tyrosyl-DNA phosphodiesterase 1 (TDP1): qHTS in cells in absence of CPT. DT40 Tdp1-/- hTDP1 cells, no CPT, ATP luminescence, 48 h. Potency, µM (titrated, usually from 46.2 µM), usual class: inhibitors. 15% of 420,000 active. AID 686978, 2013; further: nearly all actives have a fitted effect of over 55% in size
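Cells were dispensed at 400 per well, compounds added by pin tool, plates incubated ≥48 hr at 37 °C, then CellTiter-Glo added for 30 min at room temperature before luminescence reading. Line: DT40 Tdp1-/- complemented with hTDP1; camptothecin omitted.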
TDP1 inh = TDP1 (human) enzyme inhibition; AID 485290; recombinant TDP1, AlphaScreen DNA substrate cleavage; Potency, µM (highest dose often 130 µM), most hits filed as inhibitors; Q9NUW8; 0.28% of 350,000 active; further: nearly all actives have a fitted effect of over 40% in size
Target sequence (Q9NUW8 whole entry, looked up): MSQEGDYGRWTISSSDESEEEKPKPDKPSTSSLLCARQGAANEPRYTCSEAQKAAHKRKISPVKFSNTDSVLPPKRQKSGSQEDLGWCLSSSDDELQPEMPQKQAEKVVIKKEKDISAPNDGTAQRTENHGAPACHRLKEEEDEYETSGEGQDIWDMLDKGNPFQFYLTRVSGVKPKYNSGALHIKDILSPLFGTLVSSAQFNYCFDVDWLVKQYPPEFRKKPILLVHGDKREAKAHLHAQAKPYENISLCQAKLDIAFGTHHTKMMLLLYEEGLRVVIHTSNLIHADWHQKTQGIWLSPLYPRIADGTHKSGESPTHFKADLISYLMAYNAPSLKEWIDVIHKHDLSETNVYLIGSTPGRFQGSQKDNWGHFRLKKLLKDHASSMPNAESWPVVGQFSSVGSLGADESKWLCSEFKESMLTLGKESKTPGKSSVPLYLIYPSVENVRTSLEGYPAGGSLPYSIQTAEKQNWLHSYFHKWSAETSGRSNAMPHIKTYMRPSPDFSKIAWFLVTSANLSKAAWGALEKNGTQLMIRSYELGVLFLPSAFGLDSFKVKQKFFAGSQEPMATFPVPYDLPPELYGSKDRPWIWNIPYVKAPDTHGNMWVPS
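Recombinant E. coli-expressed Tdp1 (1 nM) preincubated with compound 15 min at RT, then 5'-biotin/3'-phosphotyrosine-FITC DNA substrate (15 nM) added for 5 min. AlphaScreen beads (10 ug/ml) added, 10 min RT; tyrosine-FITC cleavage read as signal loss.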
ClpP mod = qHTS Assay for Activators of ClpP. purified B. subtilis ClpP, FRET peptide cleavage, 20 min. ATP-dependent Clp protease proteolytic subunit (Bacillus subtilis (strain 168)), P80244. Potency, µM (titrated, usually from 57.5 µM). 1.9% of 340,000 active; active means well fitted falling curve with a large enough effect; inconclusive means small, poorly fitted or top-dose-only effect; inactive means no such curve, though single readings can be large or run the other way; further: the source files actives as falling curves though it sought activators and does not explain the sign; nearly all actives have a fitted effect of over 65% in size
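FRET quenching reversal measured ClpP activation: 10 microg/mL B. subtilis ClpP at pH 8 with the FRET-FV decapeptide, read at 430 nm after 320 nm excitation. The 20-min minus 0-min signal was scaled between DMSO/no-enzyme wells and ADEP (5.8 microM final).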
Each line names hits and unclear results; the compound was inactive in the other large screens. The list is not random: actives were taken first. Their share in the collection is about 17%. Unless noted, the call rests on the fitted dose curve; in most records, active means well fitted curve in the direction sought with a large enough effect; inconclusive means small, poorly fitted or top-dose-only effect, or another doubt; inactive means no such curve, though single readings can be large; an effect the other way counts as inactive or inconclusive.

COc1cc(-c2c(OC)cccc2OC)cc2c1OCCN(C(=O)CCC(=O)c1ccc(F)cc1)C2	none (no result: TDP1 inh, ClpP mod)
COc1ccc(N2CCN(C(=O)c3cnn(-c4ccc(OC)cc4)c3C3CCN(C(=O)OC(C)(C)C)CC3)CC2)cc1	TDP1 cell CPT 18.4µM, TDP1 cell noCPT inconclusive
CC(C)CNc1ncnc2c1ncn2[C@H]1CN(Cc2ccncc2)C[C@@H](CO)O1	TDP1 cell noCPT inconclusive (no result: TDP1 inh)
CCOC(=O)C(CC)c1cc2n(c(=O)c1C#N)CCC21OCCO1 (stereo not given)	none (no result: TDP1 inh)
CCOC(=O)C1Nc2ccc(OC(F)(F)F)cc2C2C=CCC12 (stereo not given)	TDP1 cell CPT inconclusive, TDP1 cell noCPT inconclusive (no result: TDP1 inh)
O=C1C2=C(c3ccccc31)[N+](=O)C1CCCCC1N2[O-] (stereo not given)	TDP1 cell CPT 23µM, TDP1 cell noCPT 15µM
O=C1[C@@H](Oc2ccccc2)[C@@H](c2cccnc2)N1c1ccccc1	TDP1 cell CPT 21µM, TDP1 cell noCPT 18µM (no result: TDP1 inh)
CCNC(=O)Cc1ccc(NC(=O)N2CCCCc3ccccc32)cc1	none
CSc1oc(-c2ccccc2)nc1S(=O)(=O)c1ccc(F)cc1	none
CN[C@H](C)C(=O)NC[C@H]1O[C@@H](n2cnc3c(N)ncnc32)[C@H](O)[C@@H]1O	none
Cc1noc(C)c1S(=O)(=O)NCCc1csc2nc(-c3ccc(F)cc3)nn12	TDP1 cell CPT 18.4µM, TDP1 cell noCPT 23.1µM
Cc1cccn2c(=O)c3cc(C#N)c(=NC(=O)c4ccccc4)n(Cc4ccco4)c3nc12	TDP1 cell CPT 18.4µM, TDP1 cell noCPT 18.4µM (no result: TDP1 inh, ClpP mod)
COc1ccc(S(=O)(=O)N2CCC3(CC2)OCCN3S(=O)(=O)c2cccs2)cc1OC	TDP1 cell CPT inconclusive, TDP1 cell noCPT inconclusive
COc1cc2[nH]c(=O)n(CCCC(=O)NCCc3ccccc3)c(=O)c2cc1OC	none
O=C(CCN1C(=O)/C(=C\c2ccccc2F)SC1=S)N1CCCCC1	TDP1 cell CPT 3.7µM, TDP1 cell noCPT 2.9µM
COc1ccc2[nH]cc(CCNS(=O)(=O)c3ccccc3)c2c1	TDP1 cell noCPT inconclusive (no result: ClpP mod)
Cc1ccc(C)c(-c2cc(C(=O)Nc3sc(C)c(C)c3C(N)=O)c3ccccc3n2)c1	TDP1 cell CPT 21µM, TDP1 cell noCPT inconclusive
O=C(CSc1ncc2c(n1)-c1ccccc1N(Cc1ccc(F)cc1)S2(=O)=O)NCc1ccccc1	none
O=S(=O)(NC1c2cccc3cccc(c23)C1Sc1ncccn1)c1ccccc1 (stereo not given)	TDP1 cell CPT inconclusive, TDP1 cell noCPT 21µM
CCN(CC)CCCNC(=O)c1ccc2c3n(nc2c1)-c1ccc(Cl)cc1CO3	TDP1 cell CPT inconclusive, TDP1 cell noCPT 16µM
CCCCNC(=O)C1(C)CCCCN1C(=O)c1cc2ccccc2s1 (stereo not given)	TDP1 cell CPT 8.2µM, TDP1 cell noCPT 15µM (no result: TDP1 inh)
ClN=C1C=CC=CC1=NCl	TDP1 cell CPT 16µM, TDP1 cell noCPT inconclusive (no result: TDP1 inh)
COC(=O)c1cccc(N(CC(=O)NC2CCCCC2)C(=O)CNC(=O)c2cccs2)c1	none (no result: ClpP mod)
Cc1cc(=O)[nH]c(SCC(=O)NCc2ccco2)n1	none (no result: TDP1 inh)
CCOC(=O)c1c(NC(C)=O)c2c3c(sc2n1Cc1cccc(Cl)c1)CCCC3	TDP1 cell CPT inconclusive, TDP1 cell noCPT 15µM
CCOc1ccc(S(=O)(=O)N2CCCCC2)cc1NS(=O)(=O)c1cccs1	none
O=C(CSc1nc(N2CCCCC2)nc(N2CCCCC2)n1)N1CCc2ccccc21	none (no result: TDP1 cell CPT, TDP1 cell noCPT, ClpP mod)
CS(=O)(=O)N1N=C(c2cccs2)CC1c1ccccc1 (stereo not given)	none
Cc1ccsc1C(=O)OC(C)C(=O)NC1CCCCC1C (stereo not given)	none
Cc1cc(N2CCCCC2)nc2ccc(NC(=O)/C=C/c3ccccc3OC(C)C)cc12	TDP1 cell CPT 7.31µM, TDP1 cell noCPT 10.3µM
CC(C)(C)OC(=O)N1CCC(c2c(C(=O)NCCN3CCC(Cc4ccccc4)CC3)cnn2-c2ccc(F)cc2)CC1	TDP1 cell CPT 5.17µM, TDP1 cell noCPT 5.17µM
CCC(=O)NCCc1nc2cc(NC(=O)c3ccco3)ccc2n1C	none (no result: TDP1 inh, ClpP mod)
O=C1Cc2ccccc2C1=C1C=c2ccccc2=C1	TDP1 cell CPT inconclusive, TDP1 cell noCPT inconclusive (no result: TDP1 inh)
CCSc1nc2ccccc2c(=O)n1CCc1ccc(OC)c(OC)c1	TDP1 cell CPT 13µM, TDP1 cell noCPT 12µM (no result: TDP1 inh)
COc1ccc(Cl)cc1NC(=O)c1c(C(=O)Nc2cccc(C)c2C)sc2nc(C)cc(=O)n12	TDP1 cell CPT inconclusive, TDP1 cell noCPT 20.6µM
